In PubChem BioAssay (Tox21):
“And” between values parts separate entries of the source, which are not always exact repeats. Equal values may be shown once. Inconclusive results are not listed. Where a call stands in place of a potency, no number is given. The source made the active and inactive calls. Unless noted, calls come from the whole dose curve; as a rule, active = well fitted curve in the direction sought with a large enough effect in the repeat runs; inconclusive = weak or mixed curves; inactive = no such curve, though single readings can be large; an effect the other way counts as inactive or inconclusive.

Tests used:
[1] = qHTS assay to identify small molecule antagonists of the thyroid receptor (TR) signaling pathway (AID 743065); conditions: GH3.TRE-Luc, T3-stimulated luciferase inhibition, 23.5 h; series mostly up to 70.3 µM; note: nearly all actives have a fitted effect of over 55% in size; note: potency is the fitted concentration of half-maximal effect
In short: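 GH3.TRE-Luc rat pituitary cells (two TREs driving luciferase) were dosed with compound, then stimulated with 1 nM T3 (final) for 23.5 h at 37 C. ONE-Glo luminescence was the read-out, with CellTiter-Fluor fluorescence as the cytotoxicity counter-screen.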

[2] = system: thyroid hormone receptor (rat, GH3 cells); test: qHTS assay to identify small molecule agonists of the thyroid receptor (TR) signaling pathway (AID 743066; calls by dose curve); conditions: GH3.TRE-Luc cells, TR agonist luciferase, 24 h; series mostly up to 83.9 µM
[3] = biological target: Estrogen receptor (Homo sapiens) (UniProt P03372); test: qHTS assay to identify small molecule antagonists of the estrogen receptor alpha (ER-alpha) signaling pathway (AID 743069; active = well fitted curve in the direction sought with a large enough effect in the signal ratio in the repeat runs, not every such curve was filed as active; the % refers to the signal ratio; note: potency is the fitted concentration of half-maximal effect); conditions: HEK293 ER-alpha-UAS-bla, beta-lactamase ratio, antagonist mode; series mostly up to 69.4 µM
In short: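 In this cell-based reporter format, GripTite HEK293 cells harbouring ER-alpha-UAS-bla were grown overnight with 2% charcoal-stripped FBS, dosed with DMSO-dissolved compounds, then challenged with 17beta-estradiol. After 18 hr at 37C, beta-lactamase activity was detected by FRET fluorescence.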

[4] = biological target: Estrogen receptor (Homo sapiens) (UniProt P03372); test: qHTS assay to identify small molecule agonists of the estrogen receptor alpha (ER-alpha) signaling pathway (AID 743075; calls by dose curve); conditions: HEK293 ER-alpha-UAS-bla, beta-lactamase FRET ratio, 18 h; series mostly up to 70.1 µM
[5] = biological target: Estrogen receptor (Homo sapiens) (UniProt P03372); test: qHTS assay to identify small molecule agonists of the estrogen receptor alpha (ER-alpha) signaling pathway using the BG1 cell line (AID 743079); conditions: BG1Luc4E2 cells, ERE-luciferase agonist, 22 h; series mostly up to 70.3 µM; note: nearly all actives have a fitted effect of over 20% in size; note: potency is the fitted concentration of half-maximal effect
[6] = qHTS assay to identify small molecule antagonists of the estrogen receptor alpha (ER-alpha) signaling pathway using the BG1 cell line - cell viability counter screen (AID 743081); conditions: BG1Luc4E2 viability, CellTiter-Fluor, 22 h; series mostly up to 70.3 µM;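 note: compound given together with 17beta-estradiol as the ER stimulus; nearly all actives have a fitted effect of over 45% in size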
[7] = biological target: Aromatase (Homo sapiens) (UniProt P11511); test: qHTS assay to identify aromatase inhibitors (AID 743083); conditions: MCF-7 aro ERE, testosterone-driven ERE luciferase, 24 h; series mostly up to 70.3 µM; note: nearly all actives have a fitted effect of over 55% in size
[8] = qHTS assay to identify aromatase inhibitors - cell viability counter screen (AID 743084); conditions: MCF-7 aro ERE viability, CellTiter-Fluor, 24 h; series mostly up to 70.3 µM;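 note: cells stimulated with testosterone during compound exposure; nearly all actives have a fitted effect of over 55% in size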; note: potency is the fitted concentration of half-maximal effect
[9] = qHTS assay to identify small molecule antagonists of the estrogen receptor alpha (ER-alpha) signaling pathway - cell viability counter screen (AID 743074; calls by dose curve; note: nearly all actives have a fitted effect of over 45% in size); conditions: ERalpha-bla HEK293 viability, CellTiter-Glo luminescence, 18 h; series mostly up to 69.4 µM
[10] = qHTS assay to identify small molecule antagonists of the estrogen receptor alpha (ER-alpha) signaling pathway using the BG1 cell line (AID 743080; calls by dose curve;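 note: BG1 cells stimulated with 17beta-estradiol alongside compound; nearly all actives have a fitted effect of over 25% in size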); conditions: BG1Luc4E2 ERE-luciferase antagonist mode, luminescence; series mostly up to 70.3 µM
In short: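 Quantitative HTS on the Tox21 10K library: BG1 cells with endogenous ER-alpha and ERE-luciferase reporter, 17beta-estradiol stimulation, 21.5 h compound exposure, luminescence endpoint with parallel fluorescence cytotoxicity counter-read.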

Chain of Aromatase (Homo sapiens) (P11511 whole entry, looked up): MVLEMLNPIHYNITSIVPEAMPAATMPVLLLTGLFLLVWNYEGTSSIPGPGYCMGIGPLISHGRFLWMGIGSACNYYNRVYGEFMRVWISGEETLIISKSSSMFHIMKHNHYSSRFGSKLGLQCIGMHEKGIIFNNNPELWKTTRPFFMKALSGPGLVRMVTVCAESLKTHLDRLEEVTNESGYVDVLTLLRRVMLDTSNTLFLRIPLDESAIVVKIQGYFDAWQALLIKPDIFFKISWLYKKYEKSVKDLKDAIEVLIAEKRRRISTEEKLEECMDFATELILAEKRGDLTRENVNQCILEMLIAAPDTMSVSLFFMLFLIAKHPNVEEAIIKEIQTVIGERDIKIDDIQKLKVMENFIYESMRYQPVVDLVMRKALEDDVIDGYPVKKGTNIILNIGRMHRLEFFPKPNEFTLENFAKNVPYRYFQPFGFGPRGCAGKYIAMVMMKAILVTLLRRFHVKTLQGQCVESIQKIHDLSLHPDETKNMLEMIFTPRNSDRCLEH
Chain of Estrogen receptor (Homo sapiens) (P03372 whole entry, looked up): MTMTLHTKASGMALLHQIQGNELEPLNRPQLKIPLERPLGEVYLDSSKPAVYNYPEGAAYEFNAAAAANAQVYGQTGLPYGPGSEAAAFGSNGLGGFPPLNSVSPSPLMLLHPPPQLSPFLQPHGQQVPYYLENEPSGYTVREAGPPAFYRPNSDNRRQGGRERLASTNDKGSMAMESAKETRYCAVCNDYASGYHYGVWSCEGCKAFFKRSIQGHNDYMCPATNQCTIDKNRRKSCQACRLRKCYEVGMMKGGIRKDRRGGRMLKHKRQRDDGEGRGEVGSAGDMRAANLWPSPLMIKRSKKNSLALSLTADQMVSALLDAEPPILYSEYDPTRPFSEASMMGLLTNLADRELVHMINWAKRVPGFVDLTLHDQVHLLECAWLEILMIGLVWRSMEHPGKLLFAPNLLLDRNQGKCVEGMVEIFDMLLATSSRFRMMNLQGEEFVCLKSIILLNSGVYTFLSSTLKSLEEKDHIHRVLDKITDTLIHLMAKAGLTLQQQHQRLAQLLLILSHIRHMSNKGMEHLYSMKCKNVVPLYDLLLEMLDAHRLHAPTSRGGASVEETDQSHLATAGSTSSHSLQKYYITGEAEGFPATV

SMILES	Potency [1]	outcome [2]	Potency [3]	Potency [4]	Potency [5]	outcome [6]	outcome [7]	Potency [8]	Potency [9]	Potency [10]
COc1cc(C(=O)NCc2ccc(OCCN(C)C)cc2)cc(OC)c1OC	inactive	inactive	inactive	inactive	inactive	inactive	inactive	inactive	–	–
Cc1ncc([C@@H](CCCCCCc2ccc3c(n2)NCCC3)CC(=O)O)cn1	inactive	inactive	–	inactive	inactive	inactive	inactive	–	inactive	–
CC/C=C\CCOC(C)OCC (stereo not drawn)	inactive	inactive	inactive	–	inactive	inactive	inactive	inactive	inactive	inactive
CNC(=O)Nc1ccc(Cl)c(Cl)c1	30600 nM (active)	inactive	inactive	–	inactive	inactive	inactive	inactive	inactive	–
CCOc1ccc2nc(S(N)(=O)=O)sc2c1	inactive	inactive	inactive	inactive	–	inactive	inactive	inactive	inactive	–
C[C@H]1C[C@H]2[C@@H]3CCC4=CC(=O)C=C[C@]4(C)[C@H]3C(=O)C[C@]2(C)[C@@]1(O)C(=O)CO	inactive	inactive	inactive	inactive	inactive	inactive	inactive	inactive	–	–
CC(=O)N[C@H]1[C@H]([C@H](O)[C@H](O)CO)OC(C(=O)O)=C[C@@H]1N=C(N)N	inactive	inactive	inactive	inactive	inactive	inactive	inactive	inactive	–	inactive
C=COC(=O)C(C)(CC)CCC(C)C (stereo not drawn)	inactive	inactive	inactive	inactive	inactive	inactive	inactive	inactive	–	–
Nc1ccn([C@@H]2O[C@H](CO)[C@@H](O)C2(F)F)c(=O)n1	42.2 nM (active)	inactive	4.77 µM [inhibitor] (active)	inactive	inactive	inactive	inactive	inactive	–	–
CC(CO)(CO)[N+](=O)[O-]	inactive	inactive	inactive	inactive	–	inactive	–	inactive	inactive	inactive
CCCCCCCCCCCCCCC(=O)O	inactive	inactive	inactive	–	–	inactive	inactive	inactive	inactive	inactive
C[N+]1(C)CCCC(OC(=O)C(O)(c2ccccc2)c2ccccc2)C1 (stereo not drawn)	inactive	inactive	inactive	inactive	–	inactive	inactive	inactive	inactive	–
Nc1ccn([C@@H]2O[C@H](CO)[C@@H](O)[C@@H]2O)c(=O)n1	77 nM (active)	inactive	–	inactive	24.3 µM (active)	inactive	inactive	inactive	inactive	inactive
Nc1ccn([C@@H]2O[C@H](CO)[C@@H](O)C2O)c(=O)n1 (stereo partly drawn)	376 nM (active) and 193 nM (active)	inactive	–	inactive	inactive	inactive	inactive	inactive	inactive	inactive
CCOC(=O)c1ccccc1	inactive	inactive	inactive	inactive	–	inactive	inactive	inactive	inactive	inactive
CC(=O)c1ccc2ccccc2c1	inactive	inactive	–	inactive	inactive	inactive	inactive	inactive	inactive	inactive
O=C(O)CCSCCC(=O)O	inactive	inactive	–	inactive	inactive	inactive	inactive	inactive	inactive	inactive
C=CCCC(=O)O	inactive	inactive	inactive	inactive	–	inactive	inactive	inactive	inactive	–
CN1CCC(=C2c3ccccc3CCc3cccnc32)CC1	23700 nM (active)	inactive	inactive	inactive	inactive	inactive	inactive	inactive	inactive	–
CC1=CCC(O)(C(C)C)CC1 (stereo not drawn)	inactive	inactive	inactive	inactive	–	inactive	inactive	inactive	inactive	inactive
CC(=O)N1C[C@H](O)C[C@H]1C(=O)O	inactive	inactive	inactive	–	10.6 µM (active)	inactive	inactive	inactive	inactive	–

SMILES	Potency [1]	outcome [2]	Potency [3]	Potency [4]	Potency [5]	outcome [6]	outcome [7]	Potency [8]	Potency [9]	Potency [10]
CC(=O)O[C@@]12CO[C@@H]1C[C@H](O)[C@@]1(C)C(=O)[C@H](O)C3=C(C)[C@@H](OC(=O)[C@H](O)[C@@H](NC(=O)OC(C)(C)C)c4ccccc4)C[C@@](O)([C@@H](OC(=O)c4ccccc4)[C@H]21)C3(C)C	29.8 nM (active)	inactive	inactive	inactive	inactive	inactive	inactive	26.6 µM (active)	–	–
CC1CCC(CO)CC1 (stereo not drawn)	inactive	inactive	–	inactive	inactive	inactive	inactive	inactive	inactive	–
C=CCCCCCCCCC(=O)OCC	inactive	inactive	inactive	inactive	inactive	inactive	inactive	inactive	–	–
CC(C)(C)C(=O)c1ccccc1	inactive	inactive	inactive	–	61.1 µM (active)	inactive	inactive	inactive	inactive	inactive
c1coc(CNc2ncnc3nc[nH]c23)c1	inactive	inactive	inactive	inactive	–	inactive	inactive	inactive	inactive	inactive
[O-][n+]1cccc(CO)c1	inactive	inactive	inactive	inactive	–	inactive	inactive	–	inactive	inactive
COc1ccnc(CS(=O)c2nc3cc(OC(F)F)ccc3[nH]2)c1OC (stereo not drawn)	inactive	inactive	–	inactive	inactive	inactive	inactive	inactive	inactive	–
CCOC(=O)c1cnc2c(cnn2CC)c1NN=C(C)C	inactive	inactive	–	inactive	inactive	inactive	inactive	inactive	inactive	–
C[N+](C)(CCOc1ccccc1)Cc1cccs1	inactive	inactive	–	–	–	inactive	inactive	inactive	inactive	–
CCCCOCCOC(=O)CCCCCCCCC(=O)OCCOCCCC	inactive	inactive	–	–	–	inactive	inactive	inactive	inactive	–
CC(C)C(=O)OC(=O)C(C)C	inactive	inactive	–	–	–	inactive	–	–	inactive	–
C1CCC2=NCCCN2CC1	inactive	inactive	–	–	–	inactive	inactive	inactive	inactive	–
C=C(C)C(=O)OCC1CCCO1 (stereo not drawn)	inactive	inactive	–	–	–	inactive	–	–	inactive	–
O=C1NC(=O)C2CC=CCC12 (stereo not drawn)	inactive	inactive	–	–	–	inactive	–	–	inactive	–
CC(C)NNC(=O)c1ccncc1	inactive	inactive	–	–	–	inactive	inactive	inactive	inactive	inactive
COc1ccccc1OCC1CNC(=O)O1 (stereo not drawn)	inactive	inactive	–	–	–	inactive	inactive	inactive	inactive	–
CCO[Si](OCC)(OCC)c1ccccc1	inactive	inactive	–	–	–	inactive	–	–	inactive	–
CC(C)CC(C)(N)C#N (stereo not drawn)	inactive	inactive	–	–	–	inactive	inactive	inactive	inactive	–
CC1(C)[C@@H]2CC[C@@]1(C)[C@H](O)C2	inactive	inactive	–	–	–	inactive	inactive	inactive	inactive	–
CC[N+](CC)(CC)CCOc1cccc(OCC[N+](CC)(CC)CC)c1OCC[N+](CC)(CC)CC	inactive	inactive	–	–	–	inactive	inactive	inactive	inactive	–
CC(C)(C#N)Nc1nc(Cl)nc(NC2CC2)n1	inactive	inactive	–	–	–	inactive	inactive	inactive	inactive	–
